Hits are enriched below; roughly 8.2% of the tested compounds scored in any of these assays.
SW480 rerep: DNA re-replication induction in SW480 cells | SW480 DNA re-replication, Hoechst DNA content imaging, 48 h | Potency, µM (highest dose often 46.1 µM), usual class: activators | 340,000 compounds, 1.8% hits | AID 624297; also: nearly all actives have a fitted effect of over 55% in size
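Per well, 250 cells were exposed to pinned compound for 48 hr. Nuclear DNA was visualised with Hoechst (40 min, 37 C) and total object intensity recorded by fluorescence scanning.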
ELG1 DNA repair: inhibitors of ELG1-dependent DNA repair in HEK293T cells. HEK293T ELG1-luciferase reporter, luminescence, 16 h; DNA damage induced by 5-fluorouridine. 330,000 compounds, 2.3% hits. Potency, µM (doses to about 46.1 µM), hits mostly inhibitors; also: nearly all actives have a fitted effect of over 55% in size
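Quantitative HTS, concentration-response format. 2,000 cells/well co-treated with 5-fluorouridine and compound, 16 hr in 5% CO2 at 37 °C; ONE-Glo luminescence read after 30 min.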
KB-3-1 cytotox: kills parental KB-3-1 adenocarcinoma cells; Potency, µM (series often up to 46.1 µM), hits mostly cytotoxic; 400,000 compounds, 1.4% hits; AID 1347075; KB-3-1 viability, CellTiter-Glo ATP luminescence, 72 h; also: nearly all actives have a fitted effect of over 60% in size
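Parental KB-3-1 adenocarcinoma cells in phenol-red-free DMEM with 10% FBS were pin-treated with compounds at several concentrations, incubated 72 h at 37 °C, and viability read by CellTiter-Glo luminescence; concentration-effect curves were fitted after normalization.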
MCF10A rereplic: inducers of DNA re-replication in MCF 10A breast cells | MCF 10A DNA re-replication, Hoechst nuclear intensity, 48 h | Potency, µM (highest dose often 46.1 µM), hits mostly activators | 350,000 compounds, 2.9% hits; also: nearly all actives have a fitted effect of over 50% in size
KB-V1 cytotox: kills drug-selected multidrug resistant KB-V1 cells; KB-V1 MDR cells viability, CellTiter-Glo, 72 h; 400,000 compounds, 3.4% hits; Potency, µM (top dose mostly 46.1 µM), hits mostly cytotoxic; also: nearly all actives have a fitted effect of over 60% in size
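Luminescent ATP read-out (CellTiter-Glo, 10 min) measures survival of drug-selected KB-V1 MDR cells after 72 h, 37 degrees C compound exposure. Medium: phenol-red-free DMEM, 10% FBS. Values from fitted concentration-response curves.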
Of the large screens only hits and unclear results are named; the others gave an inactive call; ! = not active in a repeat. Calls follow the shape of the dose curve; as a rule, active = well fitted curve in the direction sought with a large enough effect; inconclusive = small, poorly fitted or top-dose-only effect, or another doubt; inactive = no such curve, though single readings can be large; an effect the other way counts as inactive or inconclusive.

C=CC(=O)N1C/C(=C/c2ccccc2)C(=O)/C(=C\c2ccccc2)C1	SW480 rerep inconclusive, KB-3-1 cytotox 4.1µM, KB-V1 cytotox inconclusive (no result: ELG1 DNA repair)
FC(F)(F)c1cc(-c2ccco2)nc(NCCc2ccccc2)n1	SW480 rerep inconclusive, ELG1 DNA repair inconclusive, MCF10A rereplic 18µM
Cc1ccccc1S(=O)(=O)Cc1ccc(C(=O)N2CC(C)CC(C)C2)o1 (centres undefined)	ELG1 DNA repair inconclusive
Cc1cc(C)n(C(C[N+](=O)[O-])c2ccc(Cl)cc2)n1 (centres undefined)	SW480 rerep inconclusive, KB-3-1 cytotox inconclusive, MCF10A rereplic 15µM, KB-V1 cytotox inconclusive
O=C(Nc1ccc2c(c1)CCC2)c1ccc(F)cc1	ELG1 DNA repair inconclusive
Cn1nc(C(=O)Nc2cccc(C(F)(F)F)c2)c2ccccc2c1=O	ELG1 DNA repair inconclusive, KB-V1 cytotox 8.2µM
N=c1c2c(-c3ccccc3)c(-c3ccccc3)n(Cc3ccco3)c2ncn1CCCO	SW480 rerep inconclusive, MCF10A rereplic inconclusive, KB-V1 cytotox inconclusive
CSc1ccc(CN(C)C(=O)C(Cc2ccccc2)NC(=O)c2ccccc2)cc1 (centres undefined)	ELG1 DNA repair inconclusive, KB-V1 cytotox inconclusive
CCOc1cc(-c2cc(C(=O)O)c3c(-c4ccccc4)[nH]nc3n2)ccc1O	none (no result: SW480 rerep, ELG1 DNA repair, MCF10A rereplic)
Cc1cc(NC(=O)CN2C(=O)NC3(CCCCCC3)C2=O)ccc1Br	ELG1 DNA repair inconclusive
COc1ccc(N2CCN(C(=O)NCc3ccc(C)cc3)CC2)cc1	SW480 rerep inconclusive, KB-3-1 cytotox 0.517µM, MCF10A rereplic inconclusive, KB-V1 cytotox 5.8µM
Cc1cccc2nc(-c3cccnc3)c(Nc3ccccc3)n12	ELG1 DNA repair 18µM, KB-3-1 cytotox inconclusive, KB-V1 cytotox 18µM
CCCNC(=O)Nc1ccc2c(c1)OC[C@H](C)N(C(=O)C1CCCCC1)C[C@@H](C)[C@H](OC)CN(C)C2=O	none (no result: SW480 rerep, ELG1 DNA repair, MCF10A rereplic)
COc1ccc(-c2ccc(C(=O)Nc3cc(OC)c(OC)c(OC)c3)c3occc23)c(C)c1	KB-3-1 cytotox inconclusive, KB-V1 cytotox 6.51µM (no result: SW480 rerep, ELG1 DNA repair, MCF10A rereplic)
COc1ccc(CNC(=O)c2sc(=O)n(Cc3ccccc3OC)c2C)cc1	KB-3-1 cytotox inconclusive, KB-V1 cytotox 9.2µM (no result: SW480 rerep, ELG1 DNA repair, MCF10A rereplic)
Fc1cc(F)c2nc(Nc3nc4cc5c(cc4s3)OCO5)sc2c1	ELG1 DNA repair inconclusive, MCF10A rereplic 15µM
CCOc1ccc(NC(c2ccc(Cl)cc2)c2nnc(-c3cccc(F)c3)o2)cc1 (centres undefined)	KB-3-1 cytotox inconclusive (no result: SW480 rerep, ELG1 DNA repair, MCF10A rereplic)
Cc1ccc(C)c(NC(=O)CSc2nccn2-c2cccc(C)c2C)c1	none (no result: SW480 rerep, ELG1 DNA repair, MCF10A rereplic)
Cc1ccc(OC(C)C(=O)N2CC(=O)Nc3ccccc32)cc1 (centres undefined)	ELG1 DNA repair 18µM, KB-V1 cytotox inconclusive
Cc1ccc(CNC(=O)c2cccc(NC(=O)N3CCSc4ncccc43)c2)cc1	none (no result: SW480 rerep, ELG1 DNA repair, MCF10A rereplic)
CCOC(=O)c1c(-c2ccccc2)csc1NC(=O)CSc1nnc(C)s1	ELG1 DNA repair inconclusive, KB-3-1 cytotox inconclusive, MCF10A rereplic inconclusive, KB-V1 cytotox inconclusive
CSc1ccccc1OCc1cc(C(=O)N2CCCC(C)C2)no1 (centres undefined)	ELG1 DNA repair inconclusive, KB-V1 cytotox inconclusive
CC1CCN(Cc2c(C(=O)N/N=C/c3ccccc3O)nnn2-c2nonc2N)CC1	ELG1 DNA repair inconclusive, KB-3-1 cytotox 5.2µM, KB-V1 cytotox inconclusive
COc1ccc(S(=O)(=O)N(CC(=O)Nc2cccnc2)c2ccc(C)cc2)cc1OC	none (no result: SW480 rerep, ELG1 DNA repair, MCF10A rereplic)
Cc1ccc(-c2nc(C(=O)NCc3ccccc3Cl)c3n2CCCCC3)cc1	KB-V1 cytotox inconclusive (no result: SW480 rerep, ELG1 DNA repair, MCF10A rereplic)
Cc1cc(C)nc(NC(=O)/C=C/c2ccccc2Cl)c1	ELG1 DNA repair inconclusive, KB-V1 cytotox inconclusive
c1cc(Nc2cccc3nccnc23)c2nccnc2c1	SW480 rerep 8.2µM, KB-3-1 cytotox inconclusive, KB-V1 cytotox inconclusive
CC(=O)c1cccc(NC(=O)c2nc(-c3ccc(C)cc3)n3c2CCCCC3)c1	none (no result: SW480 rerep, ELG1 DNA repair, MCF10A rereplic)
CCCCC(C(=O)NC1CCCC1)N(Cc1ccco1)C(=O)Cn1nnc(-c2ccc(F)cc2)n1 (centres undefined)	ELG1 DNA repair 16.4µM, KB-3-1 cytotox inconclusive, MCF10A rereplic inconclusive
Cc1cccc(C(=O)N2CCC(=O)N([C@H](COCc3cccc(C(F)(F)F)c3)Cc3ccccc3)CC2)c1	KB-V1 cytotox 23µM (no result: SW480 rerep, ELG1 DNA repair, MCF10A rereplic)
Cc1cccc(N/C(N)=N/c2nc(C)c(Cc3ccccc3)c(=O)[nH]2)c1	KB-3-1 cytotox 20.6µM
